Assay outcomes from PubChem.
Only some compounds are listed: those with a hit (about 14% of all), similar ones and a draw of the others.
Sm TGR block: blocks Schistosoma mansoni thioredoxin glutathione reductase | Q962Y6 | purified TGR, DTNB reduction, TNB absorbance 405 nm | Potency, µM (top dose mostly 114 µM), for the others: top-dose activity change, negative = inhibition, usual class: inhibitors | 3% of 360,000 active | AID 485364; note: potency is the fitted concentration of half-maximal effect; nearly all actives have a fitted effect of over 60% in size
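TGR 20 nM + NADPH 100 uM (dispensed conc.), cpd preinc 15 min RT; start with NADPH (500 uM addition) then DTNB (15 mM addition). Kinetic TNB absorbance, 405 nm filter. Four-parameter Hill fit across titration.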
Pf growth 96h: P. falciparum growth inhibition at 96 hours | Potency, µM (titrated, usually from 28.7 µM), without a hit: at the highest dose activity change, negative = inhibition, most hits filed as inhibitors | P. falciparum luciferase reporter growth, 96 h | AID 504834 | 6.9% of 320,000 active; note: potency is the fitted concentration of half-maximal effect
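96 h incubation, 37 C, 5% CO2, of luciferase-reporter P. falciparum-infected RBCs (2% hematocrit, 0.05% parasitemia final) with test compounds; endpoint luminescence.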
FBPA Giardia inh: inhibitors of Giardia lamblia fructose-1,6-bisphosphate aldolase | 0.71% of 290,000 active | AID 2451 | purified Giardia FBPA | A8B2U2 | Potency, µM (titrated, usually from 59.6 µM), for inactives: top-dose activity, negative = inhibition, hits mostly inhibitors; note: potency is the fitted concentration of half-maximal effect; nearly all actives have a fitted effect of over 55% in size
Target sequence (A8B2U2 whole entry, looked up): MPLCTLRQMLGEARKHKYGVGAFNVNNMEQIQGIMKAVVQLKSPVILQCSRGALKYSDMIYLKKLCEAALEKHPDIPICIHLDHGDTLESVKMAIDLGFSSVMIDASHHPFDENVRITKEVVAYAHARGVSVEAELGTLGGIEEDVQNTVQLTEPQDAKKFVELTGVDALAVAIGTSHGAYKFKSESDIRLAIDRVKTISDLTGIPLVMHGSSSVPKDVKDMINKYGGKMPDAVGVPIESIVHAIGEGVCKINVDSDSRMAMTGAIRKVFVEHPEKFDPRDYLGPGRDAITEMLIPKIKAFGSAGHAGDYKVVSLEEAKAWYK
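40 nM FBPA preincubated 10 min at RT with compound (up to 57.5 uM final), then substrate plus GAPDH/TPI/NAD/arsenate coupling and diaphorase/resazurin added. Fluorescence read after 20 min at RT, 525/598 nm.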
HCMV antiviral: blocks human cytomegalovirus replication; HFF cells, HCMV-luciferase reporter, 72 h; active compounds read low; activity change, negative = inhibition, % at 57.5 µM; 4.5% of 410,000 active; AID 1259415; in the data active = activity change below about -60%; inconclusive = no clear call, values can overlap the other calls; inactive = above about -39%
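Screen run at 2 compound doses on HFFs infected with reporter HCMV, MOI 1 PFU/cell. Luciferase activity from cell lysates at 72 h post infection gave inhibition relative to buffer-only and Salinomycin wells.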
Pf growth 48h: P. falciparum growth inhibition at 48 hours (one generation); P. falciparum luciferase growth in erythrocytes, 48 h; Potency, µM (doses to about 28.7 µM), without a hit: top-dose activity change, negative = inhibition, most hits filed as inhibitors; 5.9% of 310,000 active; AID 504832; note: potency is the fitted concentration of half-maximal effect
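Firefly luciferase activity from engineered P. falciparum reports growth; inhibitors lower the luminescent signal. Cultures contained 2% hematocrit erythrocytes at 0.1% final parasitemia.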
* hit, by the source's call; ? = inconclusive; . = no result given; ! = not confirmed by another sample; [ ] = remark or other dose. Unless noted, calls come from the whole dose curve; as a rule, active = well fitted curve in the direction sought with a large enough effect; inconclusive = small, poorly fitted or top-dose-only effect, or another doubt; inactive = no such curve, though single readings can be large; an effect the other way counts as inactive or inconclusive. % is set by controls: 0 for no effect and ±100 for the full control effect.

SMILES | Sm TGR block | Pf growth 96h | FBPA Giardia inh | HCMV antiviral | Pf growth 48h
COc1ccc2[nH]c(C)c(CCN3C(=O)C4CC=CCC4C3=O)c2c1 (centres undefined) | 6% | -3% | -4% | -28 | .
CCC(=Nc1ccc(N)cc1)C1=C(O)C(C(=O)OC)C(C)(C)CC1=O (centres undefined) | ? | . | 1.1µM* | . | ?
Cc1[nH]nc2c1C(c1ccc(F)cc1)N(Cc1ccccc1)C2=O (centres undefined) | . | . | . | -39 | .
Cc1cccc(OCC(O)Cn2c(=N)n(Cc3ccccc3)c3ccccc32)c1 (centres undefined) | -5% | 5.2µM* | 2% | -10 | 5.9µM*
COc1ccc(C2=NN(CC(=O)NCCc3ccccc3)C(=O)CC2)cc1 | -8% | . | . | 75 | .
Cn1c(NN)nc2c1c(=O)n(Cc1ccccc1)c(=O)n2C | -3% | 1% | -1% | -38 | 12µM*
Cn1c(=O)c2c(nc(NCCCO)n2CCc2ccccc2)n(C)c1=O | -29% | 38% | -7% | 2 | 4%
CCCCNC(=O)C(NC(=O)c1ccc2c(c1)OCO2)C(=O)c1ccccc1 (centres undefined) | . | . | . | -9 | .
COc1ccc(CCNC(=O)C(C)OC(=O)c2nsc(Cl)c2Cl)cc1OC (centres undefined) | 0% | 1% | 5% | -9 | 5%
C[C@H](N[C@@H](C)COc1ccccc1)[C@H](O)c1ccc(O)cc1 | . | 16%[12.8 µM] | -1%[21.7 µM] | . | -3%[12.8 µM]
CCOC(=O)COc1coc(CN2CCN(c3cccc(Cl)c3)CC2)cc1=O | 0% | ? | . | ? | 1%
Cc1ccc(S(=O)(=O)N2CCN(C(=O)c3ccc(-n4cncn4)c([N+](=O)[O-])c3)CC2)cc1C | -6% | 7.4µM* | . | 1 | ?
CC1(C)N(O)C2CCCCC2N1O (centres undefined) | -28% | ? | ? | 38 | 0.037µM*
COCCNC(=O)/C(C#N)=C/c1c(N2CCN(c3ccccc3)CC2)nc2c(C)cccn2c1=O | 0% | ? | -8% | 12 | 13µM*
O=C(c1cccs1)N1CCN=C1SCc1cccnc1 | -1% | 66% | 11% | -23 | 6%
CN(C)CC/C=C1\c2cc(F)ccc2CSc2ccccc21 | -1% | ? | -1% | 18 | 13µM*
CCN(C(=S)NC(=O)C1CC1)c1ccccc1 | 0% | 50% | ? | -14 | 1%
O=C(CSC1CS(=O)(=O)c2cc([N+](=O)[O-])ccc21)NNC(=O)c1ccc(Cl)cc1 (centres undefined) | 16µM* | ? | 7% | 4 | -15%
O=Cc1cccc(Oc2ccc([N+](=O)[O-])cc2[N+](=O)[O-])c1 | 45µM* | 6% | -29% | ? | 15%
CCCC[N+]12CCC(CC1)C(C(O)(c1ccccc1)c1ccccc1)C2 (centres undefined) | 1% | 10µM* | 6% | -35 | ?
CCOC(=O)c1c(NC(=O)C2CCCCC2)sc2c1CCN(CC)C2 | -10% | -14% | ? | -17 | ?
Cn1c(=O)n(CC(N)=O)c(=O)c2c1nc(Br)n2Cc1ccccc1 | 10% | 2.1µM* | 5% | -24 | 0%
O=C(/C=C/c1ccc2c(c1)OCO2)NCc1ccncc1 | -20% | 35% | 14% | 64 | 29%
Cc1ccc(CN2CC=CS2(=O)=O)cc1 | . | . | . | -22 | .
O=C(CCl)N(CCCNC(=O)C(F)(F)F)c1ccc([N+](=O)[O-])cc1 | 2.8µM* | ? | 0% | -101* | 9.3µM*
SMILES | Sm TGR block | Pf growth 96h | FBPA Giardia inh | HCMV antiviral | Pf growth 48h
Oc1ccc(CNc2ccc(C(F)(F)F)cc2Cl)c2cccnc12 | 1µM* | 3.3µM* | . | . | 1.7µM*
COc1ccc(C(=O)c2c3ccccc3[n+]([O-])n2CCCN)cc1 | ? | -100% | . | -96*! | ?
CCOC(=O)C1CCN(c2c(NCc3ccc(C(=O)Nc4ccc(C)cc4)cc3)c(=O)c2=O)CC1 | 4% | 4.1µM* | 2% | 15 | 4.7µM*
CCCCC(=O)Nc1nn(CC(C)C)c2nc3ccccc3cc12 | 7% | -3% | -4% | -29 | ?
Cc1c(N=C2N=C(NC(=O)c3ccc(F)cc3)c3ccccc32)c(=O)n(-c2ccccc2)n1C | 17% | 9%[5.75 µM] | 6% | 68 | 7.4µM*
Cc1cc(Nc2ccc(C)c(C)c2)c2ccccc2n1 | -10% | ? | 0% | -63* | ?
CCOC(=O)c1c(C)n(C)c2ccc(OC)c(NC(=O)CN3CCN(C4CCCCC4)CC3)c12 | -11% | . | 6% | -16 | ?
CN(C)CCN(C(=O)/C=C/c1cccs1)c1nc2ccc(F)cc2s1 | 5% | 10µM* | -4% | -5 | -23%
CCC(C)c1ccc(O)c(N)c1 (centres undefined) | -29% | ? | -9% | 3 | ?
COc1ccc(NC(=O)c2cc(C3CC3)nc3c2c(C)nn3-c2ccccc2)c(OC)c1 | -2% | . | . | -1 | .
Clc1ccc(-c2nnc3c4ccccc4nc(N4CCOCC4)n23)cc1Cl | 3% | ? | 1% | -90* | -11%
CC(=O)NC(CCS(C)(=O)=O)C(=O)Nc1ccccc1 (centres undefined) | -8% | 25% | -1% | 30 | 19%
COC(=O)c1ccc(NC2CC(=O)N(c3ccccc3C)C2=O)cc1 (centres undefined) | 32µM* | . | 4% | 11 | 2%
CCC(NC(=O)Cc1cccs1)c1ccccc1 (centres undefined) | -8% | 5.9µM* | -5% | -18 | 3%
CC(=O)Nc1ccccc1Nc1cc(C#N)c(C#N)cc1[N+](=O)[O-] | -5% | 7.4µM* | -7% | 10 | ?
COc1cc(O)cc2c1C(=O)O[C@@H](C)CCCC(=O)CCCCC2 | -16% | -4% | 6% | ? | .
C/C(=N/O)c1no[n+]([O-])c1/C(C)=N\O | 7.1µM* | 28% | 2% | 15 | 4%
CCOc1ccccc1NC(=O)CSc1nc2ccccc2c2nc(CCn3cncc3C)nn12 | -4% | . | . | -65* | .
CC(C)(Sc1cc(C(C)(C)C)c(O)c(C(C)(C)C)c1)Sc1cc(C(C)(C)C)c(O)c(C(C)(C)C)c1 | -3% | 1µM* | -5% | 108 | 7.2µM*
COc1cc(C(C[N+](=O)[O-])c2c(C)[nH]c3ccccc23)cc(OC)c1OC (centres undefined) | -24% | 12% | -1% | 74 | 13µM*
OC1CCN(Cc2nc(Cc3ccccc3Cl)no2)CC1 | 8% | -21% | 3% | -28 | 39%
COc1cccc(-c2ccc(NC(=O)C3CCCN(Cc4cnn(C)c4)C3)cc2)c1 (centres undefined) | 5% | ? | 2% | 11 | ?
CCn1c(C(=O)O)c(CC(=O)Nc2ccc(Br)cc2C)c2ccccc21 | 17% | 173% | 6% | 73 | 1%
COc1cccc(C=NNC(=S)NN=Cc2cccc(OC)c2OC)c1OC | . | . | . | -10 | .
CCN(CC)CCNC(=O)c1ccc(NC(=O)/C=C/c2ccc3ccccc3n2)cc1 | 8% | -29% | . | . | 9%
Brc1ccc(-c2nnc3c4ccccc4nc(N4CCOCC4)n23)cc1 | -2% | 49% | 1% | -22 | 26%
O=C(/C=C/c1ccccc1)Nc1cccc(C(=O)N2CCCCC2)c1 | . | . | . | 42 | .
CNC[C@H](CC1CCCCC1)NC[C@H](CO)NCCc1cccc(C(F)(F)F)c1 | 1% | 1.9µM* | 22% | -100* | ?
CC(C)c1ccc(C(C(C(=O)c2ccccc2)N2CCOCC2)N2CCOCC2)cc1 (centres undefined) | . | . | . | 19 | .
